Compounds with a hit are over-represented: about 2.4% of the library has one in this group of screens.
ABHD5 PLIN5 PPI = ABHD5-PLIN5 interaction inhibitors, primary screen, cell lysate, split luciferase complementation, luminescence | Perilipin-5 (Homo sapiens) + 1-acylglycerol-3-phosphate O-acyltransferase ABHD5 (Homo … | Split G. princeps luciferase complementation, 4 h | inhibition, % at 4 µM | hit rate 0.78% among 360,000 | AID 602281, 2012;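 active = inhibition above the mean inhibition across every tested compound plus 3 SD, cut at about 22% in these data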;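 note: 0% = DMSO only wells and the 100% control is not disclosed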
TLR4-MyD88 BLA = inhibitors of TLR4-MyD88 association in cells, primary screen, cell-based, HeLa CL3-4, BLA complementation, FRET ratio | Toll-like receptor 4 (Homo sapiens) + Myeloid differentiation primary response protein … | HeLa CL3-4 TLR4/MyD88 BLA complementation | inhibition, % at 8.4 µM | hit rate 0.18% among 200,000 | AID 861, 2007; in the data active = inhibition above about 25%;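 note: 0% = vehicle and 100% = reference inhibitor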
CRFBP-R2 block = antagonists of CRF-BP/CRF-R2 complex, primary screen, cell-based, HEK293, calcium dye fluorescence, uHTS; hit rate 0.59% among 350,000; AID 588475, 2011; inhibition, % at 11.8 µM; CRF-induced calcium fluorescence;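 active = inhibition of the ligand-induced calcium signal above about 50% at the single tested concentration, limit read from the data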
m5-HT2A agonist = mouse Htr2a agonists via beta-arrestin recruitment, primary screen, cell-based, luminescence | CHO-K1 mHTR2A beta-arrestin complementation; percent of 30 µM serotonin response | AID 624169, 2012 | activation, % at 7.6 µM | 5-hydroxytryptamine receptor 2A (Mus musculus), P35363 | hit rate 0.66% among 360,000;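 active = activation above a run cutoff, the mean activation of all tested compounds plus 3 SD, cut at about 14% in these data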;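 note: 0% = plate median of compound wells and 100% = 30 µM serotonin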
TLR9-MyD88 block = inhibitors of TLR9-MyD88 association in cells, primary screen, cell-based, CHO, BLA complementation, fluorescence | CCF4 FRET ratio | inhibition, % at 4.98 µM | hit rate 0.21% among 340,000 | AID 504734, 2011;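 active = inhibition above the mean over all tested compounds plus 3 SD, cut at about 21% in these data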;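 note: 0% = DMSO only wells and 100% = clavulanate BLA inhibitor control wells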
NOD2-RIPK2 inh = NOD2-RIPK2 binding disruptors in cells, primary screen, fluorescence, CHO cells, BLA complementation; inhibition, % at 4.98 µM; hit rate 0.38% among 360,000; CCF4 ratio; AID 624267, 2012; Receptor-interacting serine/threonine-protein kinase 2 (Homo sapiens), O43353; in the data active = inhibition above about 21%;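 note: 0% = vehicle only and 100% = reference blocker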
ABHD5 PLIN5 conf = ABHD5-PLIN5 interaction inhibitors, confirmation, biochemical, luminescence; shares compounds with ABHD5 PLIN5 PPI; inhibition, % at 4 µM; hit rate 67% among 2,200; AID 651612, 2012; in the data active = inhibition above about 23%;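 note: 0% = DMSO vehicle wells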
HNF4 split-luc = HNF4 dimerization inhibitors, counter-screen for ABHD5-PLIN5 interaction inhibitor project, biochemical, split-luciferase complementation, luminescence | shares compounds with ABHD5 PLIN5 PPI | inhibition, % at 4 µM | hit rate 77% among 2,200;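 active = mean inhibition across replicate wells exceeding the computed hit threshold, cut at about 13% in these data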;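 note: light from luciferase halves that rejoin when HNF4 fusion proteins dimerize; 0% = DMSO only wells and the 100% control is not given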
Target sequence (P41235 whole entry, looked up, the tested form may be a part): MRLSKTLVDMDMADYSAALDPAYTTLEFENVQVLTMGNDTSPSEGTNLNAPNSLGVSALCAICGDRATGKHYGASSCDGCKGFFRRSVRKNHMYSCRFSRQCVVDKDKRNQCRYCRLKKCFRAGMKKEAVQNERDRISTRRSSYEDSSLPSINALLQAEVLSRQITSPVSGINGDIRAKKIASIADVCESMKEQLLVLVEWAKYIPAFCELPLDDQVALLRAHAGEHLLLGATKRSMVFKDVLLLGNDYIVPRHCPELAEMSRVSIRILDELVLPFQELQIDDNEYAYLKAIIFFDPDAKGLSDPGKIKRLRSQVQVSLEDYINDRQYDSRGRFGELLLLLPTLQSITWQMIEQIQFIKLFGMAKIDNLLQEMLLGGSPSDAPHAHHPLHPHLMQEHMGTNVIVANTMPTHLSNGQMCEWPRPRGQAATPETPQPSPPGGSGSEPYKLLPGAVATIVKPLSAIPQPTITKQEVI
* = called active by the depositor; · = not tested or not shown.

SMILES	ABHD5 PLIN5 PPI	TLR4-MyD88 BLA	CRFBP-R2 block	m5-HT2A agonist	TLR9-MyD88 block	NOD2-RIPK2 inh	ABHD5 PLIN5 conf	HNF4 split-luc
COc1ccc(-n2cc(CNCc3cccnc3)c(-c3cccc(F)c3)n2)cc1	11	-8	-7	0	3	4	·	·
COc1ccccc1NC(=S)NCc1ccc2c(c1)cc(C)n2C	9	9	-3	-1	2	5	·	·
COc1ccc(-c2csc(C(C)(O)c3cccnc3)n2)cc1 (stereo not given)	-2	·	·	0	·	-11	·	·
O=S(=O)(c1ccccc1)N1CCN(Cc2c(O)ccc3ccccc23)CC1	28*	·	4	3	-1	6	39*	81*
Cc1ccc(S(=O)(=O)c2ncccc2[N+](=O)[O-])cc1	43*	·	2	-7	11	21	55*	70*
CC(OC(=O)/C=C/c1ccc2ccccc2n1)C(=O)Nc1ccc(S(N)(=O)=O)cc1 (stereo not given)	25*	·	-7	-13	0	2	28*	21*
O=[N+]([O-])c1c(NCCCO)cc(Sc2ccc(Cl)cc2)c2nonc12	6	0	6	4	9	8	·	·
CC(C)(C)S(=O)N1Cc2cc(C(=O)NCc3ccc(Oc4ccccc4)cc3)nc(-c3cccc(-c4cc5ccccc5o4)c3)c2[C@@H]1CCO (stereo not given in full)	7	·	·	-4	·	4	·	·
Cc1cccc(-c2nc(=S)c3c(n2Cc2ccco2)CCCC3)c1	28*	8	-47	0	-1	-4	7	11
CC(=O)Nc1ccc(NC(=O)CCCN2C(=O)C(c3ccccc3)Oc3cccnc32)cc1 (stereo not given)	-2	·	7	1	1	-4	·	·
COc1ccc(OC)c2cc3ccccc3cc12	48*	·	-11	4	-7	-16	67*	12
Cc1nnc(SC(C)C(=O)Nc2ncc(Cl)cc2Cl)n1Cc1ccccc1 (stereo not given)	57*	19	7	6	-4	-3	3	0
O=C1ON=C(c2ccccc2)/C1=C/c1ccc(-c2ccccc2[N+](=O)[O-])o1	35*	16	-17	-3	17	-2	102*	107*
O=C(CSc1nnc(COc2ccccc2)n1Cc1ccco1)NCc1ccco1	37*	6	-3	0	-9	4	44*	54*
Cc1cc2c(cc1C)-n1nnnc1C(N1CCN(c3ccccc3F)CC1)C(=O)N2 (stereo not given)	-2	·	·	-5	·	3	·	·
COc1ccc(Cl)cc1NC(=O)NC(C)C	3	-18	27	-5	-6	6	·	·
CSc1nc(O)c(C(c2cccc([N+](=O)[O-])c2)c2c(O)nc(SC)[nH]c2=O)c(=O)[nH]1	25*	-10	-6	4	3	-7	1	18*
CCc1sc(C(C2C(=O)CC(C)(C)CC2=O)C2C(=O)CC(C)(C)CC2=O)cc1[N+](=O)[O-]	52*	2	24	6	0	-1	101*	98*
N#C/C(=C/c1ccc(N2CCOCC2)o1)C(=O)NC1CCCCC1	27*	6	-37	1	5	-6	13	34*
O=C(NCc1ccccc1)C(c1ccc(C(F)(F)F)cc1)n1c(=O)c(-c2ccccc2)nc2ccccc21 (stereo not given)	-3	·	·	-2	·	3	·	·
COc1cccc(F)c1C(C[N+](=O)[O-])c1c(N)n(C)c(=O)n(C)c1=O (stereo not given)	31*	·	8	-3	9	14	30*	68*
Cc1cccc(C)c1Cn1c(C)c(C(=O)NCCC#N)sc1=O	10	·	·	1	·	-8	·	·
O=C1C(Cl)=C(N2CCCCCC2)C(=O)N1c1ccccc1Cl	-4	·	7	-3	0	0	·	·
Cc1ccc2c(c1)C(=O)C(=O)N2Cc1ccc(C(F)(F)F)cc1	42*	·	-26	-1	0	14	36*	40*
CCCCN1C(=O)C(CC(=O)NCc2cccc3ccccc23)CC(C(=O)N2CCCCCC2)=C1C (stereo not given)	7	·	·	7	·	0	·	·
SMILES	ABHD5 PLIN5 PPI	TLR4-MyD88 BLA	CRFBP-R2 block	m5-HT2A agonist	TLR9-MyD88 block	NOD2-RIPK2 inh	ABHD5 PLIN5 conf	HNF4 split-luc
Cc1ccc(Sc2ncnc3onc(C)c23)c(C)c1	-4	-6	11	-2	-6	-9	·	·
O=C(O)c1ccccc1NS(=O)(=O)c1cccc(-n2sc3ccccc3c2=O)c1	37*	·	11	4	5	4	93*	115*
COc1ccc2c(C#CCCO)c(-c3ccc(S(C)(=O)=O)cc3)sc2c1	30*	·	-4	5	-11	17	17	3
O=C(/C=C/c1ccccc1)c1cc(Br)ccc(=O)c1O	44*	10	-18	2	3	-1	76*	68*
N#C/C(=C\c1ccccc1OCc1ccc(C(=O)O)cc1)C(=O)Nc1ccc(O)cc1	46*	10	-7	1	-9	-6	58*	56*
Fc1ccc(NC(=S)N2CCOCC2)c(F)c1	2	·	12	5	4	4	·	·
Cc1cccc(N2CCN(C(C(=O)NCc3ccccc3)c3ccc(C(F)(F)F)cc3)CC2)c1C (stereo not given)	-10	·	·	-1	·	-8	·	·
NC(=S)N=Nc1c(O)n(Cc2ccccc2)c2ccccc12	-2	-15	13	9	2	-8	·	·
N#Cc1ccc(/C=C/C(=O)c2ccccc2)cc1	83*	·	26	-8	15	9	100*	105*
O=C(O)c1ccc2nc(-c3ccco3)c(-c3ccco3)nc2c1	27*	2	-15	-3	6	-4	82*	94*
N#CCCn1cc(C(=O)CN2C(=O)NC3(CCc4ccccc43)C2=O)c2ccccc21 (stereo not given)	-5	·	-20	-2	-6	-7	·	·
Cc1ccc(CNC(=O)CC(C)S(=O)(=O)c2ccc3c(c2)NC(=O)CO3)cc1 (stereo not given)	-5	·	4	-2	0	-10	·	·
CCOC(=O)c1cc2c(=O)n3cccc(C)c3nc2n(CCOC)c1=NC(=O)c1ccncc1	·	8	·	·	·	·	·	·
CC1=C(C(=O)N(C(C)C)C(C)C)CC(CC(=O)NCc2ccco2)C(=O)N1Cc1ccc(C(C)(C)C)cc1 (stereo not given)	3	·	·	8	·	14	·	·
O=C(Oc1ccc(Br)cc1C(=O)/C=C/c1ccccc1F)c1ccco1	73*	-5	-26	4	10	14	99*	93*

Screens: PubChem BioAssay, several laboratories
